Source: PubChem BioAssay
mIDH1 inhibitor: blocks human mutant IDH1 R132H enzyme | Potency, µM (series often up to 76.6 µM), hits mostly inhibitors | hit rate 0.093% among 390,000 | IDH1-R132H enzyme, NADPH consumption, diaphorase/resazurin fluorescence; also: nearly all actives have a fitted effect of over 65% in size
Target sequence (O75874 whole entry R132H, stated change not applied): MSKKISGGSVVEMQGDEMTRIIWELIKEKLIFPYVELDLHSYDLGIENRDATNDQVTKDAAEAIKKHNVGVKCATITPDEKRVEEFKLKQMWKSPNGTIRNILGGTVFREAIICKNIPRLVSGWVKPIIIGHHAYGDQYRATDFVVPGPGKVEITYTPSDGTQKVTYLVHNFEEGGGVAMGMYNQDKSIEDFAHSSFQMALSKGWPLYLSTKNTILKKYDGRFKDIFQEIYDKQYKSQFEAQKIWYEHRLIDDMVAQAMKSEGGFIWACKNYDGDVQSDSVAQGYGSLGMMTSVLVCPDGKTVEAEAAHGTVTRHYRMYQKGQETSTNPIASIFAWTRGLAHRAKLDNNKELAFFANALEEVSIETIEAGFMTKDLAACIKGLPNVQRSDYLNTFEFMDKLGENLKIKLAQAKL
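IDH1-R132H (0.5 ug/mL dispensed) in pH 7.5 Tris buffer was preincubated 30 min with compound, then given a substrate mix of 0.016 mM NADPH and 2 mM alpha-KG for 80 min at room temperature; remaining NADPH was read by diaphorase/resazurin fluorescence.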
GLP1R cytotox: cytotoxicity in counter-screen for GLP-1R inverse agonists; Potency, µM (doses to about 38.3 µM), most hits filed as inhibitors; HEK293 cAMP-luciferase reporter cells, luminescence, 24 h; hit rate 0.13% among 410,000; AID 624418;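 also: loss of luciferase light is scored as toxicity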
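Step one: seed cells (200 cells/uL, DMEM with 10% Nu serum, 1% pen-strep). Step two: 12-hour incubation at 37 deg C. Step three: pin 23 nL compound, incubate 24 hr. Step four: add luciferase reagent, read luminescence 12 min later.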
GLP1R inv ag: GLP-1 receptor (human) inverse agonism. HEK293 GLP-1R CRE-luciferase, luminescence, 24 h; GLP-1R form is constitutively active. AID 624417. Potency, µM (highest dose often 38.3 µM), actives largely listed as inhibitors. hit rate 1.6% among 410,000; also: nearly all actives have a fitted effect of over 55% in size
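Cells are plated, allowed 12 hours at 37 deg C, then treated with compounds for 24 hr before luciferase detection reagent is added and luminescence is read after 12 min at room temperature. The HEK293 line carries constitutively active GLP-1R with a cAMP-responsive reporter.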
LDHA block: blocks human lactate dehydrogenase A. purified LDHA, NADH/diaphorase-resazurin fluorescence; active compounds read low. AID 1347041. hit rate 0.15% among 480,000. activity change, % (values are at about 110 or 230 µM); in the data active = activity change below about -30%; inconclusive = mostly about -25% to -30%
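Remaining NADH was detected by diaphorase (0.133 mg/mL) converting 37 µM resazurin to fluorescent resorufin, read at 0 and 20 minutes. The preceding 5-minute room-temperature reaction used 2 nM LDHA, 0.2 mM sodium pyruvate and 0.06 mM NADH at pH 7.4.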
PTHR1 agonist: PTHR1 (human) receptor agonism; Q03431; HEK293 GP2 PTHR1 cells, GloSensor cAMP luminescence, 1 h; Potency, µM (top dose mostly 115 µM), actives largely listed as activators; hit rate 0.075% among 410,000; AID 743266; also: nearly all actives have a fitted effect of over 55% in size
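HEK-293-derived GP2 cells expressing PTHR1 and a GloSensor cAMP reporter, 3,000/well, plated overnight, given luciferin plus IBMX (each 0.5 mM as added) for 1 h at 37 °C, then compound for 1 h at 37 °C. Luminescence was read after 15 min at room temperature.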
GLP-1R agonist: activates the human GLP-1 receptor. P43220. hit rate 0.007% among 380,000. HEK293 GLP-1R CRE-luciferase, luminescence, 4-6 h; cells express a hypersensitive GLP-1R form. Potency, µM (series often up to 45.6 µM), usual class: activators
Resorufin autofl: autofluorescence interference, mutant IDH1 hit counter-screen; shares compounds with mIDH1 inhibitor; Resorufin detection reagent fluorescence interference, cell-free; inhibition of signal, % at 51.2 µM; 750 tested, under 10 active; AID 623980
WT IDH1 inh: selectivity of mutant IDH1 inhibitors: human wild-type IDH1; WT IDH1 enzyme, NADPH diaphorase/resazurin fluorescence; Potency, µM (top dose mostly 115 µM), actives largely listed as inhibitors; hit rate 9% among 750; shares compounds with mIDH1 inhibitor; also: nearly all actives have a fitted effect of over 55% in size
Target sequence (O75874 whole entry, looked up): as the sequence (O75874 whole entry R132H, stated change not applied) above, with H132R counted along it
IDH1 R132H conf: inhibits human mutant IDH1 enzyme in cherrypick confirmation; Potency, µM (top dose mostly 76.6 µM), actives largely listed as inhibitors; shares compounds with mIDH1 inhibitor; hit rate 83% among 750; IDH1 R132H enzyme, NADPH diaphorase/resazurin fluorescence; AID 624002; also: nearly all actives have a fitted effect of over 50% in size
Numbers stand for hits; - = inactive; ? = inconclusive; . = no result given. Hits are enriched below; roughly 1.7% of the tested compounds scored in any of these assays. Unless noted, calls follow the shape of the dose curve; as a rule, active = well fitted curve in the direction sought with a large enough effect; inconclusive = small, poorly fitted or top-dose-only effect, or another doubt; inactive = no such curve, though single readings can be large; an effect the other way counts as inactive or inconclusive.

SMILES | mIDH1 inhibitor | GLP1R cytotox | GLP1R inv ag | LDHA block | PTHR1 agonist | GLP-1R agonist | others
CCONC(=O)c1ccc(OC)cc1O | . | . | . | - | . | .
C=C[C@@H]1c2cc(C)ccc2N(S(=O)(=O)c2ccc(C)cc2)[C@H](c2ccccc2)C1(C#N)C#N | - | - | - | - | - | -
Cc1ccc([C@H]2C(C(=O)O)=CC[C@@H](c3ccc(C(C)C)cc3)N2S(=O)(=O)c2ccc(C)cc2)cc1 | - | - | ? | - | - | -
CC(=O)Oc1ccc(C(=O)[C@H]2[C@H]3C(=O)N(c4ccc(C)cc4C)C(=O)[C@H]3[C@@H]3C=CC=NN32)cc1 | 41.4µM | - | - | - | - | - | Resorufin autofl=-;WT IDH1 inh=-;IDH1 R132H conf=28.2µM
O=C(Nn1c(C2CCCCC2)nc2ccccc2c1=O)c1ccc([N+](=O)[O-])cc1 | ? | - | - | - | - | - | Resorufin autofl=-;WT IDH1 inh=-;IDH1 R132H conf=-
CCC(=O)N1CCN(c2oc(/C=C/c3ccc(C)cc3)nc2C#N)CC1 | . | . | . | - | . | .
O=C(Oc1ccc2c(c1)O/C(=C\c1ccncc1)C2=O)c1ccccc1 | 52.1µM | - | - | - | - | - | Resorufin autofl=-;WT IDH1 inh=-;IDH1 R132H conf=35.5µM
Cc1oc(-c2cccs2)nc1CN(CC(N)=O)C(C)C | . | . | . | - | . | .
O=C(Cc1c[nH]c2ccccc12)OCc1cccc(Cl)c1 | . | . | . | - | . | .
CCOC(=O)N1CCN(Cc2nc(N)nc(Nc3ccc(Oc4ccccc4)cc3)n2)CC1 | 52.1µM | ? | - | - | - | - | Resorufin autofl=-;WT IDH1 inh=-;IDH1 R132H conf=?
C1CCN(CC2CCCN2)CC1 (stereo unspecified) | . | . | . | - | . | .
CCNC(=O)NC(=O)C(C)OC(=O)c1oc2ccccc2c1CSC1CCCCC1 (stereo unspecified) | ? | - | - | - | - | - | Resorufin autofl=-;WT IDH1 inh=-;IDH1 R132H conf=32µM
Cc1ccc(C(C(=O)NC2CCCCC2)N(Cc2ccccc2)C(=O)Cc2c[nH]c3ccccc23)o1 (stereo unspecified) | ? | - | ? | - | - | - | Resorufin autofl=-;WT IDH1 inh=-;IDH1 R132H conf=?
Cc1noc(C)c1COc1cccc(C(=O)OC(C)C#N)c1 (stereo unspecified) | - | - | - | - | - | -
C[C@H](CO)N1C[C@H](C)[C@@H](CN(C)Cc2ccc(C(=O)Nc3ccccc3N)cc2)Oc2c(NC(=O)C3CCCCC3)cccc2C1=O | 40µM | - | - | - | - | - | Resorufin autofl=-;WT IDH1 inh=?;IDH1 R132H conf=28µM
COc1ccc(-c2cc3ccc(OC(=O)C(C)(C)C)cc3oc2=O)cc1OC | . | . | . | - | . | .
C#Cc1cccc(NC(=O)CCc2ccccc2O)c1 | . | . | . | - | . | .
Cc1cccc2c1ccn2CCC(=O)Nc1nnc(C2CC2)s1 | . | . | . | - | . | .
Cc1cc(C)c(-c2n[nH]c3c2C(c2ccccc2F)N(Cc2ccco2)C3=O)c(O)c1 (stereo unspecified) | ? | - | ? | - | - | . | Resorufin autofl=-;WT IDH1 inh=-;IDH1 R132H conf=?
COc1cc(C2C(C#N)=C(N)N(c3sc4c(c3C#N)CCCC4)C3=C2C(=O)CC(C)(C)C3)cc(OC)c1OC (stereo unspecified) | ? | - | - | - | - | - | Resorufin autofl=-;WT IDH1 inh=-;IDH1 R132H conf=7.94µM
COc1ccc(C2c3c(-c4ccccc4O)n[nH]c3C(=O)N2Cc2ccco2)cc1 (stereo unspecified) | ? | - | ? | - | - | - | Resorufin autofl=-;WT IDH1 inh=-;IDH1 R132H conf=32µM
CC(C)=CCC/C(C)=C/CNC(=O)C[C@H]1C[C@H](C(=O)N2CCCCC2)[C@@]2(C)c3[nH]c4cc(CCC(=O)N(C)C)ccc4c3CCN2C1=O | ? | - | - | - | - | - | Resorufin autofl=-;WT IDH1 inh=-;IDH1 R132H conf=25.1µM
COc1cc(C2c3c(-c4cc(C)ccc4O)n[nH]c3C(=O)N2Cc2cccnc2)cc(OC)c1OC (stereo unspecified) | - | - | - | - | - | .
CCC(=O)N(CCC(Cc1ccccc1)c1ccc2c(c1)OCO2)Cc1ccccc1F (stereo unspecified) | ? | - | ? | - | - | - | Resorufin autofl=-;WT IDH1 inh=-;IDH1 R132H conf=14.1µM
CC1(C)O[C@@H]2C[C@H]3[C@@H]4CCC5=CC(=O)C=C[C@]5(C)[C@@]4(F)[C@@H](O)C[C@]3(C)[C@]2(C(=O)CO)O1 | - | - | - | - | - | -
SMILES | mIDH1 inhibitor | GLP1R cytotox | GLP1R inv ag | LDHA block | PTHR1 agonist | GLP-1R agonist | others
CCN(C(=O)c1cc2c(C)nc3ccccc3c2o1)c1cc(Cl)ccc1OC | 33µM | - | ? | - | - | ? | Resorufin autofl=-;WT IDH1 inh=-;IDH1 R132H conf=20µM
CC1CCc2nc(N)c(C#N)c(-c3ccncc3)c2C1 (stereo unspecified) | - | - | - | - | - | -
COc1ccc(N2C(=O)CCSC23C(=O)N(Cc2ccc(F)cc2)c2ccccc23)cc1Cl (stereo unspecified) | ? | - | ? | - | - | . | Resorufin autofl=-;WT IDH1 inh=-;IDH1 R132H conf=32µM
CCOC(=O)C1CCCN(C(=S)NC2CCCC2)C1 (stereo unspecified) | ? | - | - | - | - | - | Resorufin autofl=-;WT IDH1 inh=-;IDH1 R132H conf=-
CC(C)=CCC/C(C)=N/n1cnnc1 | . | . | . | - | . | .
CCc1nc(N2CCN(C(=O)CCl)CC2)c2c3c(sc2n1)CC(C)CC3 (stereo unspecified) | ? | ? | ? | - | - | - | Resorufin autofl=-;WT IDH1 inh=50µM;IDH1 R132H conf=10µM
O=C(Cn1cccc1C(=O)c1ccccc1)NCCCN1CCOCC1 | - | - | - | - | - | -
Cc1ccccc1-c1nc(SCc2cc(=O)n3nc(C(C)C)sc3n2)n[nH]1 | . | . | . | - | . | .
N#Cc1c2c(c(Nc3ccc(F)cc3)n3c1nc1ccccc13)CCCC2 | ? | - | - | - | - | - | Resorufin autofl=-;WT IDH1 inh=-;IDH1 R132H conf=22µM
CCCCn1c(=O)[nH]c(=O)c2c1nc(COC(=O)C1(c3ccc(Cl)cc3)CC1)n2CC | . | . | . | - | . | .
Cc1ccc(N(C(=O)c2sc(C)nc2C)C(C(=O)NCc2ccco2)c2ccccc2)cc1 (stereo unspecified) | ? | - | - | - | - | - | Resorufin autofl=-;WT IDH1 inh=-;IDH1 R132H conf=35.5µM
Cc1cccc(C(=O)NNC(=O)c2cccc(C)c2)c1 | - | - | - | - | - | -
COc1cc(C2c3c(-c4ccccc4O)n[nH]c3C(=O)N2Cc2ccco2)cc(OC)c1OC (stereo unspecified) | - | ? | - | - | - | -
O=C(NC(Nc1nc2ccc([N+](=O)[O-])cc2s1)(C(F)(F)F)C(F)(F)F)c1ccccc1Cl | ? | ? | - | - | - | - | Resorufin autofl=-;WT IDH1 inh=-;IDH1 R132H conf=22µM
Cc1ccc2[nH]c(=O)c3cc(C(=O)N(C)c4ccc(C)c(C)c4)sc3c2c1 | 52.1µM | - | - | - | - | - | Resorufin autofl=-;WT IDH1 inh=-;IDH1 R132H conf=15.8µM
COc1ccccc1N(C(=O)c1snc(C(N)=O)c1N)C(C(=O)NCc1ccccc1)c1ccc(O)cc1 (stereo unspecified) | 58µM | - | - | - | - | - | Resorufin autofl=-;WT IDH1 inh=-;IDH1 R132H conf=22µM
O=c1[nH]c(/C=C/c2cccc([N+](=O)[O-])c2)c([N+](=O)[O-])c(=O)[nH]1 | 44.7µM | - | - | - | - | - | Resorufin autofl=-;WT IDH1 inh=-;IDH1 R132H conf=31.6µM
CC(=O)OCC(=O)[C@@]12OC3(CCCC3)O[C@@H]1C[C@H]1[C@@H]3CCC4=CC(=O)C=C[C@]4(C)[C@@]3(F)[C@@H](O)C[C@@]12C | 14.1µM | - | ? | - | - | - | Resorufin autofl=-;WT IDH1 inh=-;IDH1 R132H conf=7.08µM
c1ccc(-c2nn3c(COc4ccc5c(c4)OCO5)nnc3s2)nc1 | . | . | . | - | . | .
COc1cccc(-c2nn(-c3ccccc3)cc2C(=O)O)c1 | - | - | - | - | ? | -
